Compounds with a hit are over-represented: about 15% of the library has one in this group of screens.
TDP1 cell CPT: growth inhibition of DT40 Tdp1-/-;hTDP1 cells with camptothecin (screen for TDP1 inhibitors); chicken DT40 Tdp1-/-;hTDP1 cells + 20 nM CPT, ATP luminescence, 48 h; Potency, µM (top dose mostly 46.2 µM), inactives show at the highest dose activity change, negative = growth inhibition, usual class: inhibitors; hit rate 12% among 420,000; AID 686979; further: nearly all actives have a fitted effect of over 55% in size
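Chicken DT40 Tdp1-/- cells stably complemented with human TDP1 were seeded at 400 cells/well in medium containing 20 nM camptothecin, exposed to pin-transferred compounds, and grown at 37 °C for at least 48 hr. Viability was read as ATP luminescence.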
ALOX12 inh: inhibitors of human 12S-lipoxygenase ALOX12; AID 1671190; purified 12hLO, xylenol orange hydroperoxide absorbance; Potency, µM (highest dose often 108 µM), inactives show at the top dose activity change, negative = inhibition, usual class: inhibitors; hit rate 1.1% among 580,000
Target sequence (P18054 whole entry, looked up): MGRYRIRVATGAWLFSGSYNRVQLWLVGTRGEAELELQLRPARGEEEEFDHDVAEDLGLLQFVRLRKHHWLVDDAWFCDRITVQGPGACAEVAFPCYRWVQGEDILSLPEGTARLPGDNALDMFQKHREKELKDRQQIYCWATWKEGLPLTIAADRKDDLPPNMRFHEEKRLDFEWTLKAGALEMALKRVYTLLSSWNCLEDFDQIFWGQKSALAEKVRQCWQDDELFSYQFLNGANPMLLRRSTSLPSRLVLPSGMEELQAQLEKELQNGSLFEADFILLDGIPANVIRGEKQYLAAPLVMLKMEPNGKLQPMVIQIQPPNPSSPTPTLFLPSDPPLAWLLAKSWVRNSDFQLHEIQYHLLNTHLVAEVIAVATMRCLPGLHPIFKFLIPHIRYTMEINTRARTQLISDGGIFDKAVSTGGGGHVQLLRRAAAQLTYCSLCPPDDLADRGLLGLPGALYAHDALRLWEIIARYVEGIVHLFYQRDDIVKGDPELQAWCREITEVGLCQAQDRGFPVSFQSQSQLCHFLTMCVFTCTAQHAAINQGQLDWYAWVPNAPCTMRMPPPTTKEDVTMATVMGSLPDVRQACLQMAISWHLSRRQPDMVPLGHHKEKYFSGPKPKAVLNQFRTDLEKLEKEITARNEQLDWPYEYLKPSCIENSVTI
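Purified human 12hLO at 150 nM in 25 mM Hepes, 0.01% Triton X-100, pH 7.0, preincubated 15 min at room temperature with compound. Reaction started with 40 uM arachidonic acid, 30 min at room temperature. Hydroperoxide measured by Fe-xylenol orange, 573/405 nm absorbance ratio.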
ELG1 DNA repair: blocks ELG1-dependent DNA repair in HEK293T cells | HEK293T ELG1-luciferase reporter, luminescence, 16 h; DNA damage induced by 5-fluorouridine | Potency, µM (highest dose often 46.1 µM), without a hit: at the highest dose activity change, negative = inhibition, most hits filed as inhibitors | hit rate 2.3% among 330,000 | AID 504467; further: nearly all actives have a fitted effect of over 55% in size
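DMSO vehicle served as the neutral condition. Each well held 2,000 cells given 5-fluorouridine plus compound; after 16 hr at 37 °C/5% CO2, ONE-Glo was added and luciferase measured 30 min later.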
TDP1 cell noCPT: qHTS for Inhibitors of human tyrosyl-DNA phosphodiesterase 1 (TDP1): qHTS in cells in absence of CPT. DT40 Tdp1-/- hTDP1 cells, no CPT, ATP luminescence, 48 h. Potency, µM (doses to about 46.2 µM), inactives show top-dose activity change, negative = growth inhibition, actives largely listed as inhibitors. AID 686978, 2013. hit rate 15% among 420,000; further: nearly all actives have a fitted effect of over 55% in size
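A cellular qHTS used chicken DT40 cells lacking endogenous Tdp1 but carrying stably transfected human TDP1. Compounds were applied without camptothecin, and cell growth kinetics were judged by ATP-dependent luminescence after ≥48 hr.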
RORgamma inh: inhibitors of mouse ROR gamma transcriptional activity. Drosophila S2 Gal4-RORgamma UAS-luciferase reporter, 20 h. Potency, µM (series often up to 53.6 µM), inactives show top-dose activity change, negative = inhibition, usual class: inhibitors. hit rate 5.4% among 310,000. AID 2551; further: nearly all actives have a fitted effect of over 60% in size
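Drosophila Schneider cells stably carrying a metallothionein-driven Gal4 DBD–ROR gamma fusion and a UAS-Photinus luciferase reporter were exposed to compound for 1 hr, then induced with copper sulfate (700 uM final) for 20 hr at ambient temperature before luminescence reading.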
Gal4-VP16 FLuc: counter-screen for ROR gamma inhibitors: Gal4-VP16 reporter. Potency, µM (titrated, usually from 53.6 µM), for inactives: at the highest dose activity, negative = inhibition, hits mostly inhibitors. hit rate 3.5% among 310,000. AID 2546. Drosophila S2 Gal4-VP16 UAS-luciferase, luminescence, 20 h;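 further: Gal4-VP16 expression switched on by copper sulfate through the metallothionein promoter; nearly all actives have a fitted effect of over 50% in size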
* = called active by the depositor; [ ] = dose if it differs, or a comment. The call rests on the fitted dose curve; in most records, active means well fitted curve in the direction sought with a large enough effect; inconclusive means small, poorly fitted or top-dose-only effect, or another doubt; inactive means no such curve, though single readings can be large; an effect the other way counts as inactive or inconclusive. On the % scale 0 is the no-effect control and ±100 the full control effect; potency means the concentration at half of the fitted maximal effect.

`CCn1nc(-c2cccc(-c3ccnn3C)c2)nc1N(C)C` gave ALOX12 inh 23%.
For Cc1cnc(NC(=O)C(C)Oc2cc(Cl)ccc2Cl)s1 (stereo not given) the results were ALOX12 inh 42%.
`O=C(CSc1ccc(Cl)cc1)Nc1ccc(N2CCN(C(=O)c3ccco3)CC2)cc1` gave TDP1 cell CPT inconclusive, ALOX12 inh 1%, ELG1 DNA repair inconclusive, TDP1 cell noCPT 23µM*, RORgamma inh -88% and Gal4-VP16 FLuc -20%.
For CCOC(=O)c1cnc2c(OC)cccc2c1N1CCN(c2ccccc2OC)CC1 the results were TDP1 cell CPT inconclusive, ALOX12 inh 0%, ELG1 DNA repair 10µM*, TDP1 cell noCPT 13µM*, RORgamma inh -41% and Gal4-VP16 FLuc -10%.
`CCONC(=O)COc1ccc(C#N)cc1` gave ALOX12 inh 8%.
`CCN(c1ccccc1)S(=O)(=O)c1cccc(C(=O)NCC(c2ccco2)N2CCCCC2)c1` (stereo not given) gave TDP1 cell CPT inconclusive, ALOX12 inh 0% and TDP1 cell noCPT 16µM*.
Screening O=C(Nc1ccncc1)c1ccc(Cl)c(S(=O)(=O)N2CCCCC2)c1 returned TDP1 cell CPT 13µM*, ELG1 DNA repair inconclusive and TDP1 cell noCPT 16µM*.
For CCCC1(CCC)NC(=O)N(CC(=O)Nc2ccc(Cl)c(S(=O)(=O)N3CCOCC3)c2)C1=O the results were TDP1 cell CPT inconclusive, ALOX12 inh -8%, ELG1 DNA repair inconclusive and TDP1 cell noCPT inconclusive.
`COc1ccc(/C=C2\SC(=S)N(CCC(=O)Nc3cccc(O)c3)C2=O)cc1` gave TDP1 cell CPT -4%, ALOX12 inh inconclusive, ELG1 DNA repair inconclusive, TDP1 cell noCPT inconclusive, RORgamma inh inconclusive and Gal4-VP16 FLuc -25%.
For O=C(c1cccc2[nH]ccc12)N1CCCN(c2cc(-c3ccc(Cl)cc3)[nH]n2)CC1 the results were ALOX12 inh 1%.
Screening COc1cccc(-c2cc(C(F)(F)F)n3ncc(C(=O)N4CCc5ccccc5C4)c3n2)c1 returned TDP1 cell CPT 16µM*, ALOX12 inh inconclusive, ELG1 DNA repair 21µM*, TDP1 cell noCPT 18µM*, RORgamma inh 20% and Gal4-VP16 FLuc -7%.
For O=C(/C=C1\NC2(CCCC2)Cc2ccccc21)C(=O)N/N=C/c1ccc(O)c(O)c1 the results were TDP1 cell CPT 5.8µM*, ALOX12 inh 35µM*, ELG1 DNA repair 23µM*, TDP1 cell noCPT 4.6µM*, RORgamma inh -4% and Gal4-VP16 FLuc 0%.
Screening O=C(CNc1ccc2ccccc2c1)NNC1=NCCC1 returned TDP1 cell CPT -7%, ALOX12 inh -1%, ELG1 DNA repair 12%, TDP1 cell noCPT -18%, RORgamma inh 2.8µM* and Gal4-VP16 FLuc 4µM*.
`CCOc1ccc(NC(=O)c2nc(SCc3ccccc3F)ncc2Cl)cc1` gave TDP1 cell CPT -9% and TDP1 cell noCPT -23%.
`O=C(C[n+]1cc(-c2ccc(Br)cc2)n2c1CCCCC2)c1ccccc1` gave TDP1 cell CPT inconclusive, ALOX12 inh 6%, ELG1 DNA repair -10%, TDP1 cell noCPT 16µM*, RORgamma inh 44% and Gal4-VP16 FLuc -2%.
For CCn1c(COc2ccc(=O)n(-c3ccccc3)n2)nnc1SCc1ccccc1C the results were TDP1 cell CPT 16µM*, ALOX12 inh 0%, ELG1 DNA repair -3%, TDP1 cell noCPT inconclusive, RORgamma inh 10% and Gal4-VP16 FLuc 0%.
`CCCCN(C)CCCNC(=O)c1cc(Nc2ccc(OC)c(OC)c2)nc2ccccc12` gave TDP1 cell CPT inconclusive, ALOX12 inh -10%, ELG1 DNA repair 18%, TDP1 cell noCPT inconclusive, RORgamma inh -21% and Gal4-VP16 FLuc 0%.
Screening Cc1ccc(-c2nnn(CC(=O)N(Cc3ccccc3)C(C(=O)NC(C)(C)C)c3ccncc3)n2)o1 (stereo not given) returned TDP1 cell CPT 2%, ALOX12 inh -20%, ELG1 DNA repair -4%, TDP1 cell noCPT 0%, RORgamma inh 11% and Gal4-VP16 FLuc 14%.
CCOC(=O)C1=CCC2c3c(c4ccccc4n3C)C(=O)C1N2C(=O)OC(C)(C)C (stereo not given) was read as TDP1 cell CPT inconclusive, ALOX12 inh -7%, ELG1 DNA repair 23% and TDP1 cell noCPT inconclusive.
CCN(c1ccccc1)S(=O)(=O)c1cccc(C(=O)NCC(c2cccs2)N(C)C)c1 (stereo not given) was read as TDP1 cell CPT inconclusive, ALOX12 inh 0%, ELG1 DNA repair -5%, TDP1 cell noCPT 21µM*, RORgamma inh 22% and Gal4-VP16 FLuc -2%.
For CCc1cccc(NC(=O)CC2(C(=O)O)CCCCC2)c1 the results were ALOX12 inh -15%.
For COc1ccc(-c2[nH]c(-c3ccc(F)cc3)nc2SCC(=O)NC2CCCC2)cc1 the results were TDP1 cell CPT inconclusive, ALOX12 inh -1%, ELG1 DNA repair inconclusive, TDP1 cell noCPT inconclusive, RORgamma inh inconclusive and Gal4-VP16 FLuc 1%.
Screening COc1ccccc1N1CCN(CC(=O)Nc2ccccc2C(=O)NCCc2ccccc2)CC1 returned TDP1 cell CPT 15µM*, ALOX12 inh -2%, ELG1 DNA repair inconclusive and TDP1 cell noCPT 16µM*.
Cc1ccc2nc(C)c(C(=O)NCC(=O)Nc3c(C)cccc3C)cc2c1 was read as ALOX12 inh 21%.
For CCn1cc2c(c1-c1cccc(C)c1)c(=O)n(C)c(=O)n2C the results were TDP1 cell CPT -9%, ALOX12 inh -16%, ELG1 DNA repair 2%, TDP1 cell noCPT -25%, RORgamma inh -8% and Gal4-VP16 FLuc -10%.
For CNC(=O)[C@@H]1CN(C(=O)Cn2c(=O)oc3ccccc32)C[C@H]1COC the results were ALOX12 inh 33%.
For Cc1cnc(C(=O)NC2C[C@H]3CC[C@@H](C2)N3C(=O)Nc2cccc(C(F)(F)F)c2)cn1 (stereo not given in full) the results were ALOX12 inh 0%.
For O=C(COC(=O)Cn1cnc2ccccc2c1=O)Nc1ccc(Cl)cc1 the results were TDP1 cell CPT -25%, ALOX12 inh -2%, ELG1 DNA repair 20%, TDP1 cell noCPT -3%, RORgamma inh 20% and Gal4-VP16 FLuc -3%.
CNC(=O)c1sc(-c2ccccc2)nc1C was read as TDP1 cell CPT 2%, ALOX12 inh 7%, ELG1 DNA repair inconclusive, TDP1 cell noCPT 0%, RORgamma inh 0% and Gal4-VP16 FLuc 0%.
`Cc1nn(CCC(=O)Nc2cccc(Cl)c2)c(=O)c(C#N)c1C` gave ALOX12 inh -7%.
